This is part of a sample that, as a whole, favours compounds with a hit. Of some 83,000 tested, about 20% had one in any assay.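 Percent growth is the endpoint: 0 to 100 indicates growth inhibition (40 means 60% inhibition), 0 means no net growth, and negative values indicate cell death.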 Unmarked numbers belong to inactive results. Calls of active or inactive are those of the source. How the source made its calls: active means growth percent below 10; inactive means the rest.

Test systems include DU-145 prostate; MALME-3M melanoma; MDA-MB-231 breast; RXF 393 renal; SF-268 CNS; SF-295 CNS; SF-539 CNS; UACC-257 melanoma; M14 melanoma.
Common to all, as to assay: NCI-60 one-dose screen, 48 h (100 = growth as untreated, 0 = no growth, -100 = all killed)
Another assay has as its system K-562 leukemia. The note with it: 10 µM unless noted.

Take `CN1C(=O)C2(C(C#N)=C(c3ccc(Cl)cc3)Nc3c2c(-c2ccccc2)nn3-c2ccccc2)c2ccccc21` (stereo unspecified): the growth in the assay with DU-145 prostate (10 µM unless noted) is 93.6%; with K-562 leukemia, 40.8%; in the assay on MALME-3M melanoma (10 µM unless noted), 78.9%; with MDA-MB-231 breast (10 µM unless noted), 46.1%; in the assay with RXF 393 renal (10 µM unless noted), 77%; in the assay with SF-268 CNS (10 µM unless noted), 93.5%. Moreover, the growth with SF-295 CNS (10 µM unless noted) was 77.4%; in the assay with SF-539 CNS (10 µM unless noted) it was -85.3% (active); with UACC-257 melanoma (10 µM unless noted), 112%; in the assay with M14 melanoma (10 µM unless noted), 77.2%.
As for `CC(=O)c1c2c(c3ccc4c5ccccc5ccc4n13)C(=O)c1ccccc1C2=O`, the growth in the assay on DU-145 prostate (10 µM unless noted) was 102%; in the assay on K-562 leukemia, 103%; with MALME-3M melanoma (10 µM unless noted), -49.5% (active); in the assay on MDA-MB-231 breast (10 µM unless noted) it was 77.3%; in the assay on RXF 393 renal (10 µM unless noted), 59.6%; in the assay on SF-268 CNS (10 µM unless noted), 98%. For the same molecule, the growth was 92.5% with SF-295 CNS (10 µM unless noted), 77.6% with SF-539 CNS (10 µM unless noted), 97.5% in the assay with UACC-257 melanoma (10 µM unless noted) and 65.7% in the assay with M14 melanoma (10 µM unless noted).
For the molecule `CC/C(=C(\c1ccc(O)cc1)c1ccc(OCCN(C)C(=O)COCCNC(=O)Cc2ccc3c(c2)CN([C@@H]2CCC(=O)NC2=O)C3=O)cc1)c1ccccc1`, the growth was 103% in the assay on DU-145 prostate (1 µM); 104% with DU-145 prostate (10 µM); 24.7% in the assay on MALME-3M melanoma (1 µM); -13.3% (active) in the assay on MALME-3M melanoma (10 µM); -5.08% (active) in the assay on MDA-MB-231 breast (1 µM); -26.3% (active) in the assay with MDA-MB-231 breast (10 µM). In addition, the growth in the assay with RXF 393 renal (1 µM) was 100%; with RXF 393 renal (10 µM), 99.4%; in the assay on SF-268 CNS (1 µM) it was 77%; in the assay with SF-268 CNS (10 µM) it was 51.8%; with SF-295 CNS (1 µM) it was 103%; with SF-295 CNS (10 µM), 81.9%. Further, the growth in the assay with SF-539 CNS (1 µM) was 78.3%; in the assay with SF-539 CNS (10 µM), 55.1%; in the assay on UACC-257 melanoma (1 µM), 96.4%; in the assay with UACC-257 melanoma (10 µM), 95.4%; with M14 melanoma (1 µM), 82.1%; with M14 melanoma (10 µM), 68.9%.
On to `CC1=C(C(=O)Nc2ccccc2)C(c2cccc3ccccc23)n2c(nc3ccccc32)N1` (stereo unspecified), for which the growth was 29% in the assay with DU-145 prostate (10 µM unless noted); 82.9% in the assay on K-562 leukemia; 43.8% in the assay on MALME-3M melanoma (10 µM unless noted); 53.8% in the assay with MDA-MB-231 breast (10 µM unless noted); 13.9% in the assay on RXF 393 renal (10 µM unless noted); 19.8% in the assay with SF-268 CNS (10 µM unless noted). For the same molecule, the growth in the assay on SF-295 CNS (10 µM unless noted) was 32.2%; with SF-539 CNS (10 µM unless noted), 43.8%; in the assay on UACC-257 melanoma (10 µM unless noted), 45.1%; in the assay on M14 melanoma (10 µM unless noted) it was 65.7%.
For the molecule `Cc1cn(-c2cc(NC(=O)c3ccc(C)c(-n4cc(-c5cnc6cccnn56)nn4)c3)cc(C(F)(F)F)c2)cn1`, the growth in the assay with DU-145 prostate (10 µM unless noted) is 105%; with K-562 leukemia it was 4.65% (active); with MALME-3M melanoma (10 µM unless noted), -12.3% (active); with MDA-MB-231 breast (10 µM unless noted) it was 24.7%; in the assay on RXF 393 renal (10 µM unless noted) it was 98.1%; in the assay on SF-268 CNS (10 µM unless noted), 112%. Besides, the growth is 93.8% in the assay with SF-295 CNS (10 µM unless noted), 77.7% in the assay on SF-539 CNS (10 µM unless noted), 22.4% in the assay with UACC-257 melanoma (10 µM unless noted) and 21.5% in the assay on M14 melanoma (10 µM unless noted).
Take `OC(c1ccccc1)(c1ccccc1)C1CCN(c2ccc3nnc(Cl)n3n2)CC1`: the growth is 54.6% in the assay on DU-145 prostate (10 µM unless noted); 10.7% in the assay on K-562 leukemia; 26.8% in the assay with MALME-3M melanoma (10 µM unless noted); 68% in the assay on MDA-MB-231 breast (10 µM unless noted); 32.8% with RXF 393 renal (10 µM unless noted); 63.7% in the assay on SF-268 CNS (10 µM unless noted). Also, the growth in the assay on SF-295 CNS (10 µM unless noted) was 19%; in the assay on SF-539 CNS (10 µM unless noted), 51.8%; in the assay with UACC-257 melanoma (10 µM unless noted) it was 72.9%; in the assay on M14 melanoma (10 µM unless noted) it was 39.2%.
As for `CCOc1ccccc1[C@H]1C(C(=O)c2ccc(Cl)cc2)C2(N[C@@H]1c1ccccc1)C(=O)Nc1ccc(Cl)cc12` (stereo partly specified), the growth in the assay with DU-145 prostate (10 µM unless noted) is 45.2%; with K-562 leukemia, 6.17% (active); with MALME-3M melanoma (10 µM unless noted), 45.7%; with MDA-MB-231 breast (10 µM unless noted), 28.8%; in the assay on RXF 393 renal (10 µM unless noted) it was 2.56% (active); with SF-268 CNS (10 µM unless noted) it was 46.6%. The growth in the assay with SF-295 CNS (10 µM unless noted) is 11.1%; in the assay on SF-539 CNS (10 µM unless noted), 37.2%; in the assay on UACC-257 melanoma (10 µM unless noted), 69.5%; with M14 melanoma (10 µM unless noted), 22.5%.
For `O=C(N/N=C/c1c[nH]c2ccccc12)Nc1ccccc1Cl`, the growth was 6.12% (active) in the assay on DU-145 prostate (10 µM unless noted); 12.2% in the assay with K-562 leukemia; 33.3% in the assay with MALME-3M melanoma (10 µM unless noted); 16.5% in the assay with MDA-MB-231 breast (10 µM unless noted); -36.1% (active) in the assay with RXF 393 renal (10 µM unless noted); 7.97% (active) with SF-268 CNS (10 µM unless noted). In addition, the growth in the assay with SF-295 CNS (10 µM unless noted) is -37.1% (active); with SF-539 CNS (10 µM unless noted) it was -10.7% (active); in the assay with UACC-257 melanoma (10 µM unless noted), 43.8%; in the assay on M14 melanoma (10 µM unless noted) it was 10.9%.
For `Nc1nc(-c2ccccc2)c(N=Nc2ccc(Cl)cc2Cl)s1`, the growth in the assay on DU-145 prostate (10 µM unless noted) is 2.88% (active); in the assay with K-562 leukemia, -44.7% (active); in the assay with MALME-3M melanoma (10 µM unless noted), -47.5% (active); with MDA-MB-231 breast (10 µM unless noted) it was -89.5% (active); with RXF 393 renal (10 µM unless noted), -69.7% (active); with SF-268 CNS (10 µM unless noted) it was -46% (active). Further, the growth is -90.5% (active) in the assay on SF-295 CNS (10 µM unless noted), -77.2% (active) with SF-539 CNS (10 µM unless noted), -2.45% (active) in the assay with UACC-257 melanoma (10 µM unless noted) and -59.6% (active) with M14 melanoma (10 µM unless noted).
For the molecule `CCC(=O)c1cc(C(=O)OC)c2ccc3c4ccccc4ccc3n12`, the growth is 93.5% in the assay with DU-145 prostate (10 µM unless noted); 91.5% in the assay on K-562 leukemia; 71.9% in the assay with MALME-3M melanoma (10 µM unless noted); 69.9% in the assay with MDA-MB-231 breast (10 µM unless noted); 82.1% with RXF 393 renal (10 µM unless noted); 89.3% with SF-268 CNS (10 µM unless noted). Also, the growth in the assay with SF-295 CNS (10 µM unless noted) was 77.6%; in the assay on SF-539 CNS (10 µM unless noted), 88.2%; in the assay on UACC-257 melanoma (10 µM unless noted) it was 99.7%; in the assay with M14 melanoma (10 µM unless noted), 105%.
In the case of `Cc1cc(C(NC(=O)CCCCCNc2cccc3c2C(=O)N(C2CCC(=O)CC2=O)C3=O)c2cccc(N(C)C)c2)c(O)c2ncccc12` (stereo unspecified), the growth in the assay on DU-145 prostate (10 µM unless noted) is 27.5%; with K-562 leukemia, 9.86% (active); in the assay on MALME-3M melanoma (10 µM unless noted), -11.8% (active); in the assay with MDA-MB-231 breast (10 µM unless noted), -22.2% (active); in the assay on RXF 393 renal (10 µM unless noted), 32.1%; in the assay on SF-268 CNS (10 µM unless noted), 20.5%. The growth was 2.01% (active) in the assay on SF-295 CNS (10 µM unless noted), 1.5% (active) in the assay on SF-539 CNS (10 µM unless noted), 1.91% (active) in the assay with UACC-257 melanoma (10 µM unless noted) and -26.5% (active) with M14 melanoma (10 µM unless noted).
Turning to `CC/C(=C(/c1ccc(O)cc1)c1ccc(OCCN(C)C(=O)COCCOCCNC(=O)Cc2ccc3c(c2)CN([C@@H]2CCC(=O)NC2=O)C3=O)cc1)c1ccccc1`, the growth with DU-145 prostate (1 µM) was 104%; with DU-145 prostate (10 µM), 105%; in the assay on MALME-3M melanoma (1 µM), 51.4%; with MALME-3M melanoma (10 µM), 1.5% (active); in the assay with MDA-MB-231 breast (1 µM), 9.31% (active); in the assay with MDA-MB-231 breast (10 µM), -22.2% (active). The growth in the assay with RXF 393 renal (1 µM) was 97.4%; in the assay with RXF 393 renal (10 µM), 99.2%; in the assay on SF-268 CNS (1 µM), 96.2%; with SF-268 CNS (10 µM), 61.3%; in the assay with SF-295 CNS (1 µM), 101%; in the assay with SF-295 CNS (10 µM) it was 94.7%. The growth in the assay on SF-539 CNS (1 µM) is 80.7%; in the assay on SF-539 CNS (10 µM), 65.3%; in the assay with UACC-257 melanoma (1 µM), 101%; with UACC-257 melanoma (10 µM), 99.8%; in the assay with M14 melanoma (1 µM), 92.8%; in the assay on M14 melanoma (10 µM), 65.4%.

The record behind these values is PubChem BioAssay (NCI).
